# According to PubChem BioAssay (EPA / NIEHS):
# Active and inactive are the calls of the source. The calls were made as follows: active = hit-call score of the fitted dose curve at least 0.9, where 1 is the maximum; inactive = score below 0.9.
# Experiments:
# [1] = ATG_GRE_CIS: Attagene CIS-FACTORIAL HepG2 Assay for human Glucocorticoid Response Elements (GRE) (AID 2282947); conditions: HepG2 GRE cis-reporter, Attagene multiplex mRNA; actives raise or lower the signal
# Procedure, shortened: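 Assay uses human hepatoma HepG2 cells transfected with cis-promoter reporter units, exposed 24 h. mRNA from reporters detected by RT-PCR plus capillary electrophoresis; DMSO serves as negative control and baseline.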
# [2] = ATG_ISRE_CIS: Attagene CIS-FACTORIAL HepG2 Assay for human Interferon Regulatory Factor 1 (IRF1) binding to an Interferon-Stimulated Response Element (ISRE) (AID 2282948); conditions: HepG2 ISRE cis-reporter (Attagene), mRNA transcription readout; actives raise or lower the signal
# Procedure, shortened: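 Cell-based cis-reporter assay; HepG2; 24 h exposure; reporter mRNA by RT-PCR plus capillary electrophoresis fluorescence; activity in either direction scored relative to DMSO.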
# [3] = ATG_M_32_CIS: Attagene CIS-FACTORIAL HepG2 Assay for M32 Transcription Factor (Internal Marker) (AID 2282949); conditions: HepG2 Attagene cis-factorial M32 reporter, mRNA; actives raise or lower the signal;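 also: background control marker of the multiplexed CIS panel rather than a real target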
# Procedure, shortened: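 Internal background marker read-out: RT-PCR/capillary electrophoresis fluorescence of reporter transcripts from transiently transfected HepG2 cells after 24 h chemical exposure. Activity fitted bidirectionally relative to DMSO negative control.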
# [4] = ATG_M_06_CIS: Attagene CIS-FACTORIAL HepG2 Assay for M06 Transcription Factor (Internal Marker) (AID 2282950); conditions: HepG2 Attagene CIS-FACTORIAL M06 internal marker reporter; actives raise or lower the signal
# Procedure, shortened: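 HepG2 cells transiently transfected with cis-regulated multiple reporter transcription units were exposed to chemical for 24 h; reporter mRNA was quantified by RT-PCR, 6-FAM primer labelling, HpaI digestion and capillary electrophoresis, fitted bidirectionally against DMSO.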
# [5] = biological target: Hypoxia-inducible factor 1-alpha (Homo sapiens) (UniProt Q16665); assay: ATG_HIF1a_CIS: Attagene CIS-FACTORIAL HepG2 Assay for human Hypoxia Inducible Factor 1 (HIF1A) (AID 2282951); conditions: HepG2 Attagene cis-factorial HIF1a reporter transcription; actives raise or lower the signal
# Hypoxia-inducible factor 1-alpha (Homo sapiens), sequence (Q16665 whole entry, looked up): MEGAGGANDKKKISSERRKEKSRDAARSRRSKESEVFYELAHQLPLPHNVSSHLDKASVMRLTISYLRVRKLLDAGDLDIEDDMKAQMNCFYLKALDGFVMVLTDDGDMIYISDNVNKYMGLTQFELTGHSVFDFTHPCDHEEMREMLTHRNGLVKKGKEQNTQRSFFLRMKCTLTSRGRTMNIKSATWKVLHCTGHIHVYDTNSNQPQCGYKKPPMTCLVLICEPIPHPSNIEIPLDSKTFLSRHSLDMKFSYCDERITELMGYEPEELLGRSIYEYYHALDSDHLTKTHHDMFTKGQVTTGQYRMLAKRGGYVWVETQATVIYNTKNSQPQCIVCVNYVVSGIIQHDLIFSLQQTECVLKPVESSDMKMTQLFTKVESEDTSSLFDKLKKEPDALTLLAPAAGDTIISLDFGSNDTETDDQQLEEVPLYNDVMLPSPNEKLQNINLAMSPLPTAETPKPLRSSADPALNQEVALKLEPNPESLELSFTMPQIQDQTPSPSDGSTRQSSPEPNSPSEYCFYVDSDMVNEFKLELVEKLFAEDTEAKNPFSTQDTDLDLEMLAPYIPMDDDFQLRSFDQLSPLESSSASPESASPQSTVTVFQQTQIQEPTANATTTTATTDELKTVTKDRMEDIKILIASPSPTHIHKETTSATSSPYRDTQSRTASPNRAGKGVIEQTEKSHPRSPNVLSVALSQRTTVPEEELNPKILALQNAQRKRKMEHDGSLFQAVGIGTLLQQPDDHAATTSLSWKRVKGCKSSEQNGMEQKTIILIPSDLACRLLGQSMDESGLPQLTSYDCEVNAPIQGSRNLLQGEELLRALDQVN
# Procedure, shortened: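 HepG2, transient cis-reporter library, 24 h dosing. RNA → RT (oligo dT) → PCR → 6-FAM primer extension → HpaI → CE. Bidirectional curve fit vs DMSO.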
# [6] = biological target: Hepatocyte nuclear factor 6 (Homo sapiens) (UniProt Q9UBC0); assay: ATG_HNF6_CIS: Attagene CIS-FACTORIAL HepG2 Assay for human Hepatocyte Nuclear Factor 6 (HNF6) (AID 2282952); conditions: HepG2 Attagene cis-factorial HNF6 reporter transcription; actives raise or lower the signal
# Hepatocyte nuclear factor 6 (Homo sapiens), sequence (Q9UBC0 whole entry, looked up): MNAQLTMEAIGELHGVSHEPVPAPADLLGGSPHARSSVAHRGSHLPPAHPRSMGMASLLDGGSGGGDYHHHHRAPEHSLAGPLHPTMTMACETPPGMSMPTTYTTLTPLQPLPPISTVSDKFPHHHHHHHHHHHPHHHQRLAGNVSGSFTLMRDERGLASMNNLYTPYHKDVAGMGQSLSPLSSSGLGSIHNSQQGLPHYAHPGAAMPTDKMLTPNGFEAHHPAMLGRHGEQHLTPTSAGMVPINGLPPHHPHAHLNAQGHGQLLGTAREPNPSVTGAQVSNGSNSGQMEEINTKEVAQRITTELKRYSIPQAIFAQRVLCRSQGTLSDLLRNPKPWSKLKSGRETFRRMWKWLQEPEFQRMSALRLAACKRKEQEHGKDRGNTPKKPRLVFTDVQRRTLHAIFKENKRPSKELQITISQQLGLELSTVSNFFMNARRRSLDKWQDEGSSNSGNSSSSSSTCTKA
# Procedure, shortened: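 HepG2 cells transiently transfected with cis-element-driven multiple reporter transcription units, dosed 24 h; reporter mRNA quantified by RT-PCR, FAM primer extension, HpaI digestion and capillary electrophoresis; bidirectional fit versus DMSO baseline.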
# [7] = biological target: Heat shock factor protein 1 (Homo sapiens) (UniProt Q00613); assay: ATG_HSE_CIS: Attagene CIS-FACTORIAL HepG2 Assay for human Heat Shock Transcription Factor 1 (HSE) (AID 2282953); conditions: HepG2 HSE cis-reporter, Attagene RNA transcription; actives raise or lower the signal
# Heat shock factor protein 1 (Homo sapiens), sequence (Q00613 whole entry, looked up): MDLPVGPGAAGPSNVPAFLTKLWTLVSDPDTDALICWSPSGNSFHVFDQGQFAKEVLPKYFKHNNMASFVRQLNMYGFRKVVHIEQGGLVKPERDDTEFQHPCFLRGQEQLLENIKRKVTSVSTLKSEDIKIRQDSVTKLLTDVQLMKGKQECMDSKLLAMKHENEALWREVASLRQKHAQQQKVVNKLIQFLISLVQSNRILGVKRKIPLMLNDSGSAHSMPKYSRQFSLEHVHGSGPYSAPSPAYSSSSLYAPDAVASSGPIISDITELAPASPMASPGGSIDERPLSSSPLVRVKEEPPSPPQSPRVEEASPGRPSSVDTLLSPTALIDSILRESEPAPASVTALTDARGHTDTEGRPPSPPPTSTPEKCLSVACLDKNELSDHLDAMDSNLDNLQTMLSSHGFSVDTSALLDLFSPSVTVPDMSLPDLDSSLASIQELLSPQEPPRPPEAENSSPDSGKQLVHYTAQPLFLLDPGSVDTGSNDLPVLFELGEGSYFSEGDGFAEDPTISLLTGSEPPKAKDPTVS
# Procedure, shortened: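 HepG2 cells transiently transfected with multiple reporter transcription units under cis-regulatory promoter control, measuring endogenous transcription factor activity. After 24 h chemical exposure, reporter mRNA quantified by RT-PCR, fluorescent labelling, HpaI digestion and capillary electrophoresis; bidirectional fit versus DMSO.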
# [8] = ATG_MRE_CIS: Attagene CIS-FACTORIAL HepG2 Assay for human Metal Responsive Element (MRE) (AID 2282954); conditions: HepG2 MRE cis-reporter transcription, Attagene multiplex; actives raise or lower the signal
# Procedure, shortened: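 After a 24 h chemical exposure, transiently transfected HepG2 cells yield RNA whose reporter sequences are amplified, FAM-labelled and sized by capillary electrophoresis. Curves are fitted bidirectionally relative to DMSO.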
# [9] = ATG_PBREM_CIS: Attagene CIS-FACTORIAL HepG2 Assay for human Phenobarbital-responsive Enhancer Module (PBREM) (AID 2282955); conditions: HepG2 PBREM cis-reporter, Attagene multiplexed transcription; actives raise or lower the signal
# Procedure, shortened: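 HepG2, transient MRTU transfection, 24 h dosing; RNA → oligo(dT) RT → PCR → 6-FAM extension → HpaI → CE. Bidirectional fit vs DMSO.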
# [10] = biological target: Paired box protein Pax-6 (Homo sapiens) (UniProt P26367); assay: ATG_Pax6_CIS: Attagene CIS-FACTORIAL HepG2 Assay for human Paired Box 6 (PAX6) (AID 2282956); conditions: HepG2 CIS-FACTORIAL PAX6 reporter transcription, RNA readout; actives raise or lower the signal
# Paired box protein Pax-6 (Homo sapiens), sequence (P26367 whole entry, looked up): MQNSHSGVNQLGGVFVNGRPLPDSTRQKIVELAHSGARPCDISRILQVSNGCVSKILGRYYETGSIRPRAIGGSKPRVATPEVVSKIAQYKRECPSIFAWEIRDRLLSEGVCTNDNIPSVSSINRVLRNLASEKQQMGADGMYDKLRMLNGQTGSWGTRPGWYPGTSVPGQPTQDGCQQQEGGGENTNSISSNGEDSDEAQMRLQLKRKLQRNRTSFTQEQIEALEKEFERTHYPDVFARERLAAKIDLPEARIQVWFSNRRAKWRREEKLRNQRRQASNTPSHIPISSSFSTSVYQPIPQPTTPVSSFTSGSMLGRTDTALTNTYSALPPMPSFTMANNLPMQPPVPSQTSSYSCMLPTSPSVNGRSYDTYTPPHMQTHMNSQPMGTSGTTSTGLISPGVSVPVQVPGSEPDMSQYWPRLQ
# Procedure, shortened: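 Multiplexed cis-reporter HepG2 system; 24 h treatment; reporter mRNA read by RT-PCR/CE fluorescence; bidirectional fit vs DMSO.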
# [11] = ATG_PXRE_CIS: Attagene CIS-FACTORIAL HepG2 Assay for human Pregnane X Receptor Element (PXRE) (AID 2282957); conditions: HepG2 Attagene CIS-FACTORIAL PXRE reporter, mRNA; actives raise or lower the signal
# Procedure, shortened: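 HepG2 cells transiently transfected with cis-regulated multiple reporter transcription units; endogenous factor activity measured as reporter mRNA 24 h after dosing. RT-PCR, fluorescent primer extension, HpaI digestion, capillary electrophoresis; bidirectional fit versus DMSO baseline.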
# [12] = ATG_PPRE_CIS: Attagene CIS-FACTORIAL HepG2 Assay for human Peroxisome Proliferator-activated Response Element (PPRE) (AID 2282958); conditions: HepG2 PPRE cis-element reporter, Attagene transcription factor profiling; actives raise or lower the signal
# Procedure, shortened: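 Transcript-level reporter induction in transfected HepG2 cells after 24 h chemical exposure, quantified by fluorescence from RT-PCR products separated by capillary electrophoresis.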
# [13] = ATG_RORE_CIS: Attagene CIS-FACTORIAL HepG2 Assay for human RAR-related Orphan Receptor Element (RORE) (AID 2282959); conditions: HepG2 Attagene cis-factorial RORE reporter, mRNA; actives raise or lower the signal
# Procedure, shortened: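 Multiplexed reporter assay measuring mRNA induction from a cis promoter element in transiently transfected HepG2 cells after 24 h treatment. Detection via RT-PCR and capillary electrophoresis fluorescence; DMSO serves as baseline.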
# [14] = ATG_Sox_CIS: Attagene CIS-FACTORIAL HepG2 Assay for human SRY-box transcription factor (SOX) (AID 2282960); conditions: HepG2 Attagene cis-factorial SOX reporter, mRNA; actives raise or lower the signal
# Procedure, shortened: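 Cells were transfected with reporter constructs under cis-regulatory promoters, then exposed to chemicals for 24 h. Reporter transcripts were quantified by fluorescence after RT-PCR and capillary electrophoresis; activity was fitted in both directions against DMSO.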
# [15] = biological target: Transcription factor Sp1 (Homo sapiens) (UniProt P08047); assay: ATG_Sp1_CIS: Attagene CIS-FACTORIAL HepG2 Assay for human Specificity Protein 1 (Sp1) (AID 2282961); conditions: HepG2 Sp1 cis-reporter transcription, actives raise or lower the signal
# Transcription factor Sp1 (Homo sapiens), sequence (P08047 whole entry, looked up): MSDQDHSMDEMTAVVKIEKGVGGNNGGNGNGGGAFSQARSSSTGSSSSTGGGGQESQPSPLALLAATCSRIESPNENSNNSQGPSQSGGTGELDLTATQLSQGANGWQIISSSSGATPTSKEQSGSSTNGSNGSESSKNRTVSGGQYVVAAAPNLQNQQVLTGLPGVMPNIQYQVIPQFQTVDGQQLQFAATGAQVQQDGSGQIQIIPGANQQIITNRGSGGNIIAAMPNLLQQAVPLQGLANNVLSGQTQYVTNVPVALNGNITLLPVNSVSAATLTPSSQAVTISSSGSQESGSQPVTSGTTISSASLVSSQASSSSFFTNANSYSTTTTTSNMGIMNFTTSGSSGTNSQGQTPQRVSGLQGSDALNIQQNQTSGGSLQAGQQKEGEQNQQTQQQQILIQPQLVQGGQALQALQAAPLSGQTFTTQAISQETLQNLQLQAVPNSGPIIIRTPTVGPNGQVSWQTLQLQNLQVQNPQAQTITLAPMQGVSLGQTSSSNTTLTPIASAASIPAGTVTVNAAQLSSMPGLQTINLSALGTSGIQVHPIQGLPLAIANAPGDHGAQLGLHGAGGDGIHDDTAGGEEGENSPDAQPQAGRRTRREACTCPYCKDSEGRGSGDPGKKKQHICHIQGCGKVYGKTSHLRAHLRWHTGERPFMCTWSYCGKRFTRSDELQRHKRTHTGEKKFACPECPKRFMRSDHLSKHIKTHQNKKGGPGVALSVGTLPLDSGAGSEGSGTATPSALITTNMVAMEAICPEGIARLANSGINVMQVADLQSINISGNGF
# Procedure, shortened: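 Measures mRNA induction of an Sp1-linked reporter in HepG2 cells 24 h post-dosing. Multiplexed reporters read by RT-PCR and capillary electrophoresis; DMSO serves as negative control and baseline.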
# [16] = ATG_SREBP_CIS: Attagene CIS-FACTORIAL HepG2 Assay for human Sterol Regulatory Element Binding (SREBP) (AID 2282962); conditions: HepG2 Attagene cis-factorial SREBP reporter, mRNA; actives raise or lower the signal
# Procedure, shortened: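 mRNA induction of transfected cis-promoter reporters in HepG2 cells, 24 h post-dose. Detection: RT-PCR with 6-FAM-labelled products, HpaI digest, capillary electrophoresis. DMSO served as negative control and baseline.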
# [17] = biological target: Signal transducer and activator of transcription 3 (Homo sapiens) (UniProt P40763); assay: ATG_STAT3_CIS: Attagene CIS-FACTORIAL HepG2 Assay for human Signal Transducer and Activator of Transcription 3 (STAT3) (AID 2282963); conditions: HepG2, Attagene cis-factorial STAT3 reporter transcription; actives raise or lower the signal
# Signal transducer and activator of transcription 3 (Homo sapiens), sequence (P40763 whole entry, looked up): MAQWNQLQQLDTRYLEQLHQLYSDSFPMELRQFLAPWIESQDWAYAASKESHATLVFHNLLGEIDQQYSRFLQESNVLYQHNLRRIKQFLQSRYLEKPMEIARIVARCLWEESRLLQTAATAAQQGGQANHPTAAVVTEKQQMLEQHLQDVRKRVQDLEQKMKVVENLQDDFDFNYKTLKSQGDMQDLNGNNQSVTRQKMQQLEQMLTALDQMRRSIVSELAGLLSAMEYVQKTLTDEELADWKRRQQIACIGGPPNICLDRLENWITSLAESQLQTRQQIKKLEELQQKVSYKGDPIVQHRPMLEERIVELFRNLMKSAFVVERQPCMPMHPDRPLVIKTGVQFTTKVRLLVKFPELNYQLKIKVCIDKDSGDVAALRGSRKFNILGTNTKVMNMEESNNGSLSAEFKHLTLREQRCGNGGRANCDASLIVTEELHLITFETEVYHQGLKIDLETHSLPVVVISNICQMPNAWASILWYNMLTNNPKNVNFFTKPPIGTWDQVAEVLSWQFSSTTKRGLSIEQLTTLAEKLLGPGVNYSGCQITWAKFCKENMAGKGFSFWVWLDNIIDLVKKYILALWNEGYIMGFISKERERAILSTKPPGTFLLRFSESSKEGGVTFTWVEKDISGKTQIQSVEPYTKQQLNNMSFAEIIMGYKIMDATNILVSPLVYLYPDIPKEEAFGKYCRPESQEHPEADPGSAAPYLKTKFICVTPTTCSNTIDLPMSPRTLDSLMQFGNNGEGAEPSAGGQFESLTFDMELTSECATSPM
# Procedure, shortened: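 After a 24 h compound incubation, total RNA from MRTU-transfected HepG2 cells was converted to cDNA and reporter sequences PCR-amplified, labelled and profiled by capillary electrophoresis. Gain and loss of signal were referenced to DMSO.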
# [18] = ATG_TA_CIS: Attagene CIS-FACTORIAL HepG2 Assay for human TA Basal Promoter (AID 2282964); conditions: HepG2 Attagene CIS-factorial TA basal promoter reporter; actives raise or lower the signal
# Procedure, shortened: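 HepG2 cells transiently transfected with multiplexed cis-promoter reporter units, dosed 24 h. Reporter mRNA measured by RT-PCR, 6-FAM labelling, HpaI digestion and capillary electrophoresis; bidirectional fit versus DMSO baseline, serving as background control.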
# [19] = ATG_TCF_b_cat_CIS: Attagene CIS-FACTORIAL HepG2 Assay for human T-Cell-Factor with beta-catenin (TCF/b-cat) (AID 2282965); conditions: HepG2 TCF/beta-catenin cis-reporter transcription, actives raise or lower the signal
# Procedure, shortened: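 Measured: reporter mRNA in HepG2 transiently transfected with cis-promoter reporter units, 24 h after chemical addition. Fitting was bidirectional, DMSO as negative control.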
# [20] = ATG_TAL_CIS: Attagene CIS-FACTORIAL HepG2 Assay for human TAL Basal Promoter (AID 2282966); conditions: HepG2 Attagene cis-factorial TAL promoter reporter; actives raise or lower the signal;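 also: background control endpoint measuring basal TAL promoter reporter mRNA not a specific factor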
# Procedure, shortened: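 HepG2 cells were transiently transfected with promoter-driven multiplexed reporter units and dosed for 24 h. Reporter mRNA was measured by RT-PCR with capillary electrophoresis fluorescence; bidirectional fits used DMSO as baseline, serving as a background control.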
structure (smiles),measurement,setting,value
COP(=O)(OC)OC,outcome,[1],inactive
same,outcome,[2],inactive
same,outcome,[3],inactive
same,outcome,[4],inactive
same,outcome,[5],inactive
same,outcome,[6],inactive
same,outcome,[7],inactive
same,outcome,[8],inactive
same,outcome,[9],inactive
same,outcome,[10],inactive
same,AC50,[11],32.7 µM (active)
same,outcome,[12],inactive
same,outcome,[13],inactive
same,outcome,[14],inactive
same,outcome,[15],inactive
same,outcome,[16],inactive
same,outcome,[17],inactive
same,outcome,[18],inactive
same,outcome,[19],inactive
same,outcome,[20],inactive
ClC1=C(Cl)[C@]2(Cl)[C@@H]3[C@@H](Cl)[C@@H](Cl)C[C@@H]3[C@@]1(Cl)C2(Cl)Cl,outcome,[1],inactive
same,outcome,[2],inactive
same,outcome,[3],inactive
same,outcome,[4],inactive
same,outcome,[5],inactive
same,outcome,[6],inactive
same,outcome,[7],inactive
same,outcome,[8],inactive
same,outcome,[9],inactive
same,outcome,[10],inactive
same,outcome,[11],inactive
same,outcome,[12],inactive
same,outcome,[13],inactive
same,outcome,[14],inactive
same,outcome,[15],inactive
same,outcome,[16],inactive
same,outcome,[17],inactive
same,outcome,[18],inactive
same,outcome,[19],inactive
same,outcome,[20],inactive
COc1ccccc1OC,outcome,[1],inactive
same,outcome,[2],inactive
same,outcome,[3],inactive
same,outcome,[4],inactive
same,outcome,[5],inactive
same,outcome,[6],inactive
same,outcome,[7],inactive
same,outcome,[8],inactive
same,outcome,[9],inactive
same,outcome,[10],inactive
same,outcome,[11],inactive
same,outcome,[12],inactive
same,outcome,[13],inactive
same,outcome,[14],inactive
same,outcome,[15],inactive
same,outcome,[16],inactive
same,outcome,[17],inactive
same,outcome,[18],inactive
same,outcome,[19],inactive
same,outcome,[20],inactive
Nc1ccc(N=Nc2ccc(-c3ccc(N=Nc4c(S(=O)(=O)O)cc5cc(S(=O)(=O)O)c(N=Nc6ccccc6)c(O)c5c4N)cc3)cc2)c(N)c1,outcome,[1],inactive
same,outcome,[2],inactive
same,outcome,[3],inactive
same,outcome,[4],inactive
same,outcome,[5],inactive
same,outcome,[6],inactive
same,outcome,[7],inactive
same,outcome,[8],inactive
same,outcome,[9],inactive
same,outcome,[10],inactive
same,outcome,[11],inactive
same,outcome,[12],inactive
same,outcome,[13],inactive
same,outcome,[14],inactive
same,outcome,[15],inactive
same,outcome,[16],inactive
same,outcome,[17],inactive
same,outcome,[18],inactive
same,outcome,[19],inactive
same,outcome,[20],inactive
CC(C)(OO)c1ccccc1,outcome,[1],inactive
same,outcome,[2],inactive
same,outcome,[3],inactive
same,outcome,[4],inactive
same,outcome,[5],inactive
same,outcome,[6],inactive
same,outcome,[7],inactive
same,outcome,[8],inactive
same,outcome,[9],inactive
same,outcome,[10],inactive
same,outcome,[11],inactive
same,outcome,[12],inactive
same,outcome,[13],inactive
same,outcome,[14],inactive
same,outcome,[15],inactive
same,outcome,[16],inactive
same,outcome,[17],inactive
same,outcome,[18],inactive
same,outcome,[19],inactive
same,outcome,[20],inactive
CCCCOCCOC(C)=O,outcome,[1],inactive
same,outcome,[2],inactive
same,outcome,[3],inactive
same,outcome,[4],inactive
same,outcome,[5],inactive
same,outcome,[6],inactive
same,outcome,[7],inactive
same,outcome,[8],inactive
same,outcome,[9],inactive
same,outcome,[10],inactive
same,outcome,[11],inactive
same,outcome,[12],inactive
same,outcome,[13],inactive
same,outcome,[14],inactive
same,outcome,[15],inactive
same,outcome,[16],inactive
same,outcome,[17],inactive
same,outcome,[18],inactive
same,outcome,[19],inactive
same,outcome,[20],inactive
CC(C)(c1ccc(OCC2CO2)cc1)c1ccc(OCC2CO2)cc1 (stereo not given),outcome,[1],inactive
same,AC50,[2],58 µM (active)
same,outcome,[3],inactive
same,outcome,[4],inactive
same,AC50,[5],31.2 µM (active)
same,outcome,[6],inactive
same,AC50,[7],60.5 µM (active)
same,AC50,[8],31.8 µM (active)
same,outcome,[9],inactive
same,AC50,[10],39.2 µM (active)
same,AC50,[11],8.18 µM (active)
same,outcome,[12],inactive
same,AC50,[13],33.4 µM (active)
same,outcome,[14],inactive
same,outcome,[15],inactive
same,AC50,[16],15.1 µM (active)
same,outcome,[17],inactive
same,AC50,[18],33.4 µM (active)
same,AC50,[19],49.7 µM (active)
same,AC50,[20],23.2 µM (active)
